Screening results (PubChem)
Sampled rows, rich in hits. Any-hit rate of the full collection: about 1.3%.
S1P2 antag = human S1P2 receptor antagonists, primary screen, cell-based; actives 0.21% (n = 97,000); inhibition, % at 5 µM; cell-based S1P2 antagonist assay, inhibition at 5 uM; Sphingosine 1-phosphate receptor 2 (Homo sapiens), O95136; in the data active = inhibition above about 45%;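 also: CRE beta-lactamase reporter cells expressing human S1P2 stimulated with S1P; 0% = agonist at EC80 alone and 100% = agonist plus reference antagonist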
GALR2 ag = GALR2 receptor agonists, primary screen, cell-based; GALR2-expressing cells, agonist activation read-out; actives 0.48% (n = 140,000); activation, % (no concentration beside the values); Galanin receptor type 2 (Homo sapiens), O43603; in the data active = activation above about 5%, passing the limit was not always enough;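 also: 0% = vehicle buffer wells and 100% = reference agonist at full effect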
Candida biofilm = clotrimazole potentiators killing Candida biofilms, primary screen, with clotrimazole, Alamar Blue. C. albicans biofilm + clotrimazole. inhibition, % at 6 µM. actives 0.14% (n = 85,000);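 active = inhibition above 20%; inactive = inhibition below 20%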;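 also: preformed 24 hr biofilms exposed to compound for 48 hr; 0% = biofilm without compound and 100% = blank killed by clotrimazole plus chlorhexidine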
S1P2 ag = S1P2 receptor agonists, primary screen, cell-based; Sphingosine 1-phosphate receptor 2 (Homo sapiens), O95136; S1P2-expressing cell line, agonist reporter read-out; activation, % at 4.5 µM; actives 0.46% (n = 97,000); in the data active = activation above about 16%;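 also: 0% = vehicle low control and 100% = maximal reference agonist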
GALR2 blocker = GALR2 antagonists in receptor-expressing cells, primary screen | actives 0.39% (n = 140,000) | inhibition, % at 4 µM | AID 828, 2007 | Galanin receptor type 2 (Homo sapiens), O43603 | antagonist mode; in the data active = inhibition above about 27%;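 also: cells stimulated with galanin 1-16 at roughly its EC80; 0% = agonist challenge control and 100% = basal control without agonist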
Smad3 inh = Smad3/FoxH1 peptide binding inhibitors, primary screen, biochemical, TR-FRET | Mothers against decapentaplegic homolog 3 (Homo sapiens), P84022 | TR-FRET Smad3/Dy647-FoxH1 peptide binding, europium anti-His | inhibition, % at 25 µM | actives 0.29% (n = 88,000) | AID 630, 2007;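 active = compounds that reduce the energy-transfer binding signal between the protein and its labelled peptide by more than half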;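 also: 0% = Smad3 plus labelled peptide maximal FRET and 100% = peptide-only background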
Target sequence (P84022 whole entry, looked up): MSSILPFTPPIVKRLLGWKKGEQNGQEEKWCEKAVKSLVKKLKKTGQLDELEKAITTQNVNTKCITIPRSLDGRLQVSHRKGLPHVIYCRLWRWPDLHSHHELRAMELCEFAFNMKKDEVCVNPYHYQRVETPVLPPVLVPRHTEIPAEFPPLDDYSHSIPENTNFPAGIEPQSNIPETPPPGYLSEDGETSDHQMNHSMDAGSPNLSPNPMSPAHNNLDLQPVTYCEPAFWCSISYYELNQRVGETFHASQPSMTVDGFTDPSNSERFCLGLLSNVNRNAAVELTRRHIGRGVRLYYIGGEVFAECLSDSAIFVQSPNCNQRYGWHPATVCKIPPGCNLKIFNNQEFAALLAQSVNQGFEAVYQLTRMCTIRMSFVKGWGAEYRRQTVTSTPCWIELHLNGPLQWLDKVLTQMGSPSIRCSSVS
Numbers without * were called inactive; nt = no result shown; [ ] = another dose, or the depositor's remark.

SMILES | S1P2 antag | GALR2 ag | Candida biofilm | S1P2 ag | GALR2 blocker | Smad3 inh
OCCN1CCN(c2nc(-c3ccccc3)c3cc(Cl)ccc3n2)CC1 | -4.7 | 19.1* | 7.8 | 17.6* | 8.7 | -1.2
Cn1cnc([N+](=O)[O-])c1NC(C)(C)C | -6.2 | -0.3 | 2.7 | -2.7 | 2.6 | -11.5
O=C(NCc1cccs1)c1cnc2sccn2c1=O | nt | -0.9 | 7.8 | nt | 7.3 | 12.6
Cc1cc(C(=O)CN2C(=O)c3ccccc3C2=O)c(C)n1Cc1cccs1 | -2.6 | -0.6 | -0.3 | 26.9* | -6.5 | -3.8
COc1cc(C(=O)ON=C2C=C(C)C(=O)C(C)=C2)cc(OC)c1OC | nt | -0.8 | nt | nt | -10.3 | nt
COc1ccc(Br)cc1/C(C)=N/NC1=NCCN1 | 15.6 | -2.7 | -0.6 | -1.1 | 12.5 | 4.4
Cc1cc(O)c(-c2cc(O)c(C)cc2O)cc1O | nt | nt | nt | nt | nt | 83.1*
Cc1cccc(C)c1N1C(=O)c2ccccc2C1=O | 11.3 | -3.8 | 39.5* | -3.3 | 8.4 | 10.5
c1ccc2sc(SCN(C3CCCCC3)C3CCCCC3)nc2c1 | nt | nt | nt | nt | nt | 61.9*
CCO/C(C)=C1\C(=O)Nc2ccccc21 | -5.0 | -1.7 | 0.4 | -9.4 | 11.9 | -5.6
O=C(OCCN1C(=O)c2ccccc2C1=O)c1cc(S(=O)(=O)N2CCOCC2)ccc1F | -27.6 | -1.7 | 7.1 | 18.3* | 1.2 | 8.3
Cc1cn([C@@H]2C[C@H](O)[C@@H](COC(N)=O)O2)c(=O)[nH]c1=O | nt | nt | nt | nt | nt | 5.2
Cc1ccc(NC(=O)CN(C)C(=O)COc2c(Cl)cc(Cl)c3ccc(C)nc23)cc1 | nt | -0.8 | nt | nt | 2.5 | nt
CC(C)(C)Nc1nc(N2CCCC2)nc(N2CCCC2)n1 | 46.7* | -1.1 | -0.8 | -7.1 | 3.5 | 5.2
COc1ccc(Cl)cc1NC(=O)CNc1ccc(F)cc1C | nt | -0.1 | nt | nt | -3.6 | nt
CC(C)NC(=O)c1ccc2c(c1)S(=O)(=O)c1ccccc1C2=O | -45.6 | 2.2 | 0.5 | 18.2* | -14.2 | -24.5
CCN(CC)c1ccc(NC(=O)c2ccc(Br)o2)c(C)c1 | -11.1 | 0.1 | 5.1 | 1.3 | -7.4 | -6.2
Cc1ccc(C)c(NC(=O)CS(=O)(=O)c2cn(C)c3ccccc23)c1 | 16.2 | -3.8 | 5.2 | -6.1 | 4.4 | -0.3
C=C(C)c1cccc(C(C)(C)NC(=O)N2CCCC2)c1 | 7.2 | -2.8 | 5.9 | -2.2 | -4.8 | -3.5
N#C/C(=C\c1c[nH]c2ccccc12)C(=O)Nc1ncc(Cc2ccc(Cl)cc2Cl)s1 | nt | 6.4* | nt | nt | -9.8 | nt
Cc1cc(N)n2ncc(-c3ccc(Cl)cc3)c2n1 | -17.9 | -1.5 | 3.1 | -2.5 | 16.5 | 2.8
O[C@@H]1[C@@H](OCc2ccccc2)OC[C@H](O)[C@H]1O | nt | nt | nt | nt | nt | 14.1
Cc1ccc(NC(C)c2cc(Cl)ccc2O)cc1 (configuration not stated) | 12.4 | -0.6 | 35.5* | -2.9 | 3.6 | -0.1
COP(=O)(OC)C(Nc1ccc(C)cc1)c1ccc([N+](=O)[O-])cc1 (configuration not stated) | nt | -0.9 | nt | nt | -2.6 | nt
Cc1cccc(N2CCN(c3cc(C)nc4nnnn34)CC2C)c1 (configuration not stated) | nt | 5.4* | 7.9 | nt | 7.0 | 10.7
SMILES | S1P2 antag | GALR2 ag | Candida biofilm | S1P2 ag | GALR2 blocker | Smad3 inh
CCN(CC)c1ccc2cc(C(=O)Nc3ccccn3)c(=O)oc2c1 | nt | 19.2* | -0.2 | nt | -5.4 | -23.0
O=C(CCn1cnc2ccccc2c1=O)Nc1ccc(Cl)c(Cl)c1 | -99.6 | -1.6 | 41.4* | -6.6 | 0.6 | 1.5
COc1cccc(-c2cn3nc(C)c(C)nc3n2)c1 | 1.5 | 0.2 | 5.5 | 2.0 | -15.9 | -0.5
COc1ccc(C2Nc3ccccc3C(=O)N2c2ccc(F)cc2)cc1CSc1ccccn1 (configuration not stated) | nt | 6.4* | nt | nt | 0.2 | nt
Nc1ccc(N(S(=O)(=O)c2ccccc2)S(=O)(=O)c2ccccc2)c(Cl)c1 | nt | nt | nt | nt | nt | 87.1*
COc1cc2c(cc1OC)C(c1cc3ccccc3oc1=O)=NC(C)(C)C2 | -58.4 | -0.1 | 0.1 | 32.8* | 13.4 | 0.9
COc1ccc2c(c1)c1ncn(Cc3ccco3)c(=O)c1n2C | -60.3 | 1.1 | 4.9 | 19.2* | -8.7 | -0.4
C/C(=N\Nc1ccc2ccccc2n1)c1ccccc1O | nt | nt | nt | nt | nt | 9.3
O=S1(=O)CCN(c2ccccc2CC(c2c[nH]c3ccccc23)c2c[nH]c3ccccc23)CC1 | nt | nt | nt | nt | nt | 88.0*
CCOc1ccc(OCC)c(NC(=O)c2[nH]c(C)c(C(C)=O)c2C)c1 | 3.2 | -3.3 | 5.7 | -4.6 | 7.4 | -6.0
COc1ccc2c(c1)CN([C@H](C)[C@@H]1CC[C@@H]3[C@H]4CC[C@H]5C[C@@H](O)CC[C@]5(C)[C@@H]4CC[C@]31C)CO2 | nt | nt | nt | nt | nt | 30.9
COc1ccc(C(=O)c2sc3nc(-c4ccccc4)ccc3c2N)cc1OC | 57.0* | 0.2 | nt | -13.6 | 20.2 | nt
COc1cc2c(=O)n(CC3CCCO3)c(=O)n(CC(=O)Nc3cccc(Cl)c3)c2cc1OC (configuration not stated) | 2.6 | 0.0 | -6.3 | -1.9 | -12.8 | 83.2*[fluorescence artefact?]
CC(=O)/C(=N/Nc1ccccc1C)N1CCOCC1 | 7.9 | -2.0 | nt | -5.5 | 11.2 | nt
O=C(NC1CCCCCC1)C1CCC(CNS(=O)(=O)c2ccc(Br)s2)CC1 (configuration not stated) | nt | 5.3* | nt | nt | -7.4 | nt
C=CCSc1cc(C)nc2c(-c3ccc(Cl)cc3)c(C)nn12 | -35.2 | 0.5 | 3.4 | 23.0* | -9.4 | 7.7
COc1ccc(S(=O)(=O)Nc2ccc(O)c(Sc3ncn[nH]3)c2)cc1 | -23.9 | -0.6 | 6.2 | 0.5 | 3.3 | 18.6
O=C(CCc1ccccc1)Nc1ncn[nH]1 | 2.9 | -3.1 | 5.8 | -3.9 | 0.5 | 16.9
O=C(O)c1c[nH]c2c(C(F)(F)F)cccc2c1=O | -6.3 | -2.4 | 3.8 | -5.2 | 6.2 | 13.1
CCOc1ccc(OCC)c(S(=O)(=O)NNC(=O)c2c(C)nc3ccccn23)c1 | nt | 0.6 | nt | nt | 2.7 | nt
CCOC(=O)C1=C(O)/C(=C/c2cn(CC(=O)NCC3CCCO3)c3ccccc23)SC1=Nc1ccc(C)cc1 (configuration not stated) | 3.1 | 0.6 | 2.9 | -5.5 | 34.1* | -13.2
CC1(C)Cc2c(c(N3CCOCC3)nc3sc4c(NCc5ccccc5)nnnc4c23)CS1 | -13.2 | 0.4 | 5.9 | -6.7 | -10.4 | 10.2
COc1ccc2cc(C(c3nnnn3C3CCCC3)N3CCCCCC3)c3nnnn3c2c1 (configuration not stated) | 6.2 | -2.2 | -1.1 | -6.0 | 8.0 | 11.6
O=C(Nc1c2ccccc2nc2ccccc12)C(Cl)(Cl)Cl | -24.1 | 10.2 | nt | 18.1* | -11.1 | nt
O=C(COC(=O)c1cc(S(=O)(=O)N2CCOCC2)ccc1F)c1ccc[nH]1 | nt | -1.8 | nt | nt | -6.3 | nt
C=CCn1c(=O)c(C(=O)Nc2nnc(C)s2)c(O)c2ccccc21 | nt | nt | 11.6 | nt | nt | 36.5
